Screening results deposited in PubChem BioAssay by National Center for Advancing Translational Sciences (NCATS).
Most compounds without a hit are left out; they make up all but 1.8% or so of the library.
p53ts 32C kill = kills p53ts cells at the permissive temperature; H1299-p53A138V at 32C, ATP luminescence viability, 24 h; Potency, µM (doses to about 46.1 µM), without a hit: at the top dose activity change, negative = cytotoxicity, most hits filed as cytotoxic; 0.93% of 130,000 active;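 also: 0% = DMSO and -100% = full killing by reference compound; nearly all actives have a fitted effect of over 55% in size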
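Viability by ATPlite luminescence after 24 h compound treatment (up to 46 uM) at the permissive 32C. Cells are H1299 carrying p53 A138V. Scale runs from DMSO basal to 100 uM tamoxifen as full kill; AC50 from Hill fits.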
p53ts 39C kill = kills p53ts cells at the nonpermissive temperature | Potency, µM (doses to about 46.1 µM), for the others: at the highest dose activity change, negative = cell killing, usual class: cytotoxic | 1.5% of 130,000 active | H1299-p53A138V viability at 39C, ATP luminescence, 24 h; also: % is scaled to controls: 0 for no effect and ±100 for the full control effect; nearly all actives have a fitted effect of over 55% in size
Peg3 imprint = inducers of genomic imprint erasure in mouse ES cells; AID 1948; mouse ES Peg3-LacZ reporter, beta-gal luminescence, 40 h; 0.02% of 110,000 active; Potency, µM (top dose mostly 60.7 µM), for inactives: at the highest dose activity change, positive = activation, usual class: activators
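Gelatin-coated wells received 300 freshly trypsinized female ES cells with a Peg3LacZ-Neo reporter on the maternal allele, then incubated 40 hours at 37C. BetaGlo was added for 5 minutes at room temperature before a single luminescence read.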
IkB signaling = inhibitors of IkB signaling in ABC-DLBCL cells. ABC-DLBCL IkBa-CBG/CBR dual luciferase ratio, 4 h; response scale: scaled: untreated 0%, proteasome inhibitor 100%. Potency, µM (highest dose often 57.1 µM), inactives show top-dose IkBa stabilization activation. 0.04% of 110,000 active; active = well fitted curve in the direction sought with a large enough effect in the signal ratio, not every such curve was filed as active; inconclusive = small, poorly fitted or top-dose-only effect, or a change in a side signal; the % refers to the signal ratio;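 also: the direction sought is a rising ratio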
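In this assay, an IκBα–CBG68 fusion accumulates when IKK-driven degradation is blocked; native CBR normalizes for cell number. OCI-Ly3 cells were treated 4 h with compound and doxycycline, then green and red light read after Chroma-Glo addition.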
Starred values were filed as active, the others as inactive; ? = inconclusive; . = no result given; ! = not active in a repeat; [ ] = another dose, or the depositor's remark. Unless noted, calls follow the shape of the dose curve; as a rule, active = well fitted curve in the direction sought with a large enough effect; inconclusive = small, poorly fitted or top-dose-only effect, or another doubt; inactive = no such curve, though single readings can be large; an effect the other way counts as inactive or inconclusive. Potency is read from the fitted curve at half-maximal effect.

SMILES | p53ts 32C kill | p53ts 39C kill | Peg3 imprint | IkB signaling
COc1cccc(-c2nccc(NCc3cccs3)n2)c1 | ? | 12.6µM* | -18.0% | 1.6%[11.4 µM]
Cc1ccc(CS(=O)(=O)c2ncc(Cl)c(C(=O)Nc3nc4ccc(F)cc4s3)n2)cc1 | 12.6µM* | 15.8µM* | -25.1%[10.9 µM] | ?
Cc1cc(C2=NNC(=NC3CC3)SC2)c(C)n1-c1ccccc1 | . | 10µM* | . | .
CN(C)Cc1ccccc1-c1nc(NCc2ccccc2)c2ccccc2n1 | -24.1% | -24.7% | -22.0% | -5.1%[11.4 µM]
O=C(NCc1ccc(F)cc1)c1cc(-c2ccc(Cl)cc2)n[nH]1 | -2.5% | -16.0% | 3.4%[10.9 µM] | ?
CC(C)OCc1cc(CN2CCN(c3cccc(C(F)(F)F)c3)CC2)c(O)c2ncccc12 | -18.0% | 15.8µM* | -30.4%[10.9 µM] | 10.9%
CCOCCc1nn2c(=O)cc(COC(=O)c3ccccc3NC(=O)CC(C)C)nc2s1 | 4.6% | -29.4% | -12.6%[10.9 µM] | 1.1%
CCN(c1ncnc2c1cnn2-c1cccc(Cl)c1)C1CCCCC1 | ? | ? | -14.3%[10.9 µM] | -1.4%
Cc1cc2c(cc3c(SCc4ccc(Cl)cc4)nnc(C)n32)o1 | -10.2% | 10µM* | -12.6%[10.9 µM] | -1.4%
O=c1c(-c2ccccc2)coc2cc(O)cc(O)c12 | ? | ? | -0.4% | .
COc1ccc(Cn2ccn(Cc3cccc(Cl)c3)c(=O)c2=O)cc1 | -13.2% | ? | -5.5%[10.9 µM] | 1.7%
CN1CCN(C2(CNC(=O)c3ccc(C(C)(C)C)cc3)CCCCC2)CC1 | -11.7% | -17.7% | -14.2%[10.9 µM] | ?
CCN(CCCNC(=O)c1cc2cc3ccc(OC)cc3nc2s1)c1cccc(C)c1 | ? | 12.6µM* | 1.4%[10.9 µM] | ?
COC(=O)[C@H](Cc1ccccc1)NC(=O)C/C=C\[C@@H](C)[C@@H](CO)OC | 0.5%[9.22 µM] | 5.9%[9.22 µM] | . | .
CCOC(=O)CCN1CCN(C(=O)c2ccc(-n3c(=O)c(=O)[nH]c4ccccc43)cc2)CC1 | -4.5% | 11.4% | . | .
CCOc1cccc(NC(=O)CSc2ncc(-c3ccccc3)[nH]2)c1 | 5.3% | -11.6% | -13.2%[10.9 µM] | ?
CCOc1ccc(CCNC(=O)c2cc(Nc3ccc(C)cc3C)nc3ccccc23)cc1OCC | 9.8% | 37.1% | -13.6%[10.9 µM] | 1.3%
CCCOc1cccc(C2c3c(-c4ccccc4O)n[nH]c3C(=O)N2Cc2ccco2)c1 (stereo not drawn) | ? | 31.6µM* | -10.7%[10.9 µM] | ?
O=C1CCNc2cc3ccccc3cc21 | ? | 15.8µM* | -30.8% | ?
Cc1ccc(NC(=O)c2ccc(CN3CC(=O)N4CCCCC4C3=O)cc2)cc1 (stereo not drawn) | -8.3% | . | . | .
CCN1CCN(c2cc(C)c3cc(NC(=O)/C=C/c4cccc(Cl)c4)ccc3n2)CC1 | ? | 3.16µM* | -19.6%[10.9 µM] | ?
Cc1cc(O)cc(=O)n1Cc1ccco1 | -0.2% | 2.0% | 1.4% | 1.1%
Clc1ccc2nc(-c3ccccc3)[nH]c2c1 | 10µM* | 12.6µM* | -88.8% | .
CC(=O)c1cccc(NS(=O)(=O)c2cccc(C(=O)O)c2)c1 | 6.0% | -2.1% | . | .
Cc1cccc(CS(=O)(=O)c2ncc(Cl)c(C(=O)NCc3ccccc3)n2)c1 | 25.1µM* | 5.01µM* | -27.5%[10.9 µM] | ?
SMILES | p53ts 32C kill | p53ts 39C kill | Peg3 imprint | IkB signaling
Cc1nnc(Sc2nc(Sc3nnc(C)s3)nc(N3CCN(C)CC3)n2)s1 | 20µM* | 3.98µM* | -24.5% | 7.94µM*
CC(C)(CO)Cc1cc(C(C)(C)C)c(O)c(C(C)(C)C)c1 | 20µM* | 31.6µM* | -12.9% | ?
N/C(CC/C(N)=N/O)=N\O | 2.9%[9.22 µM] | 5.6%[9.22 µM] | -1.6%[10.9 µM] | 0.5%[11.4 µM]
Cn1ccc2cc(S(=O)(=O)N3CCCN(C(=O)Nc4ccc(Br)cc4)CC3)ccc21 | 1.0% | -14.8% | -13.6%[10.9 µM] | 0.8%
Cc1cc(Nc2ccc(N=Nc3ccc(O)c4ncccc34)cc2)nc(C)n1 | -0.6%[9.22 µM] | -5.5%[9.22 µM] | -12.4%[10.9 µM] | 9.7%[11.4 µM]
CCCc1ccc(-c2ccc(F)c(N)c2)nc1 | 3.98µM* | 7.94µM* | -91.6% | ?
COc1cc(NC(=O)CCS(=O)(=O)c2nc(-c3cccs3)cc(C(F)(F)F)n2)cc(OC)c1OC | -19.4% | 12.6µM* | -7.9%[10.9 µM] | ?
O=C(c1ccc(OCCN2CCCCC2)cc1)c1c(-c2ccc(O)cc2)sc2cc(O)ccc12 | 20µM*! | 25.1µM*! | -22.7% | 3.0%[25.6 µM]
CCOC(=O)OCC1OC(C#Cc2ccccc2)C=CC1Oc1cccc(N(C)C)c1 (stereo not drawn) | -3.9%[9.22 µM] | -20.2%[9.22 µM] | . | .
COc1ccccc1CNc1nc(-c2ccccc2CN(C)C)nc2ccccc12 | -7.6% | 15.8µM* | -19.1% | -2.8%[11.4 µM]
CN1CCN(Cc2cc(COCc3ccccc3)c3cccnc3c2O)CC1 | -28.9% | 5.01µM* | -24.2% | 6.4%
CCOCc1cc(CN2CCN(c3cccc(C(F)(F)F)c3)CC2)c(O)c2ncccc12 | -1.8% | ? | -33.5%[10.9 µM] | ?
COc1ccccc1N1CCN(c2ncnc3c2cnn3-c2cc(Cl)ccc2C)CC1 | ? | 12.6µM* | -13.3%[10.9 µM] | ?
Cn1c(=O)c2c(nc(NCc3ccccc3)n2Cc2ccccc2)n(C)c1=O | -13.4% | -3.7% | -20.6%[10.9 µM] | 6.1%
Cc1ccc(-n2ncc3c(NC4CCCCC4)ncnc32)cc1Cl | ? | ? | -8.0%[10.9 µM] | ?
CCc1ccc(NC(=O)c2ccc(F)c(S(=O)(=O)NC3CCCCCC3)c2)cc1 | 15.9% | -9.0% | -19.6%[10.9 µM] | ?
O=C(NCC(c1ccc(Cl)cc1)N1CCCCC1)c1ccccc1 (stereo not drawn) | -6.1% | 15.4% | -11.7%[10.9 µM] | ?
Cc1cccc(-c2nc3scc(CCNC(=O)c4ccccc4Cl)n3n2)c1 | -9.6% | -4.4% | 25.2%[10.9 µM] | ?
COc1cc2cc3c4c(cc(OC)c(OC)c4c2cc1OC)CCN3C | 31.6µM* | 31.6µM* | -47.2% | 3.4%[11.4 µM]
CCCn1c2ccccc2c2cnn(CC(=O)NCc3cc(OC)ccc3OC)c(=O)c21 | 4.6% | . | . | .
CCc1cc2c(cc3c(=O)n(CC(=O)NC(C)c4ccccc4)ncn32)s1 (stereo not drawn) | -0.9% | -20.7% | -7.6%[10.9 µM] | 0.8%
Cc1cc(C)c(NC(=O)Cn2c(=O)n(Cc3ccc(C(=O)NCc4ccco4)cc3)c(=O)c3sccc32)c(C)c1 | ? | 25.1µM* | 8.2%[10.9 µM] | ?
O=C(NCCCN1CCCCCC1)c1ccc2c(c1)sc1nc(-c3ccccc3)cn12 | ? | 19.8% | -12.9%[10.9 µM] | -1.3%
CCOC(=O)c1cccc(NC(=O)c2cnccn2)c1 | -1.5% | -10.1% | -34.8% | -0.6%
CCOc1ccc(CN2C(=O)C(=O)c3cccc(C)c32)cc1OC | -1.8% | 12.6µM* | 15.0%[10.9 µM] | 0.0%
Clc1cccc(-n2ncc3c(N4CCCCCC4)ncnc32)c1 | ? | 12.6µM* | -11.8%[10.9 µM] | ?
Oc1c(C(Nc2nc3ccccc3s2)c2ccco2)ccc2cccnc12 (stereo not drawn) | 0.5% | ? | -34.3% | ?
Cc1ccccc1OCC1CO1 (stereo not drawn) | -1.2%[1.84 µM] | -3.2% | -1.0% | -0.4%
